In PubChem BioAssay (Tox21):
A number with no mark means an inactive call. Active and inactive are the calls of the source. The call rests on the fitted dose curve; in most records, active means well fitted activation curve with a large enough effect in the repeat runs; inconclusive means weak or mixed curves; inactive means flat fitted curve, though single readings scatter.

Assay: A CellTox Green Cytotoxicity Assay to monitor cytotoxicity in HepG2 cells - 0 hour (AID 1224882); further: nearly all actives have a fitted effect of over 35% in size
Details: CellTox Green fluorescence; series mostly up to 76.8 µM
Description: National Center for Advancing Translational Sciences [NCATS]
NIH Chemical Genomics Center [NCGC]
U.S. Environmental Protection Agency [EPA]
National Institutes of Environmental Health Sciences [NIEHS]
National Toxicology Program [NTP]
Cell-based models are critical for drug discovery. Determining the natural cytotoxic effects resulting from test compounds is an essential research activity. A CellTox Green Cytotoxicity Assay to monitor cytotoxicity in real time of continues cell culture during 40 hours of the compound treatment was used to screen Tox21 10K library compounds in HepG2 cells. CellTox Green Cytotoxicity Assay is a nonlytic, homogeneous, biofluorescent method to measure cytotoxicity in cell culture after experimental manipulation. The assay system uses a proprietary asymmetric cyanine dye that is excluded from viable cells but preferentially stains the dead cell's DNA. […] Viable cells produce no appreciable increases in fluorescence. Therefore, the fluorescence signal produced by the binding interaction with dead cell DNA is proportional to cytotoxicity.
The mixture of HepG2 cell suspension and reagents were dispensed at 600cells/6 ul/well in 1536-well tissue culture treated black solid bottom plates using a Multidrop dispenser. After the assay plates were incubated at a 37 C/5% CO2 incubator for 5 hours, 23 nL of compounds dissolved in DMSO, positive and negative controls was transferred to the assay plate by a pintool work station. The plates were incubated at 37 C for 40 hours. The fluorescence intensity were measured at 0h, 8h, 16h, 24h, 32h and 40h time points using ViewLux plate reader during compound treatment.
On the % scale 0 is the no-effect control and ±100 the full control effect.

Row | SMILES | outcome | cytotoxicity
1 | CC(=O)c1sc(C)nc1C | inactive | –
2 | OCCN(CCO)c1cccc(Cl)c1 | inactive | –
3 | Cc1ccc2ccc(Cl)cc2n1 | inactive | –
4 | C=COCCOCCOCCOC=C | inactive | –
5 | CCCCCCOC(=O)CC | inactive | –
6 | C=C(C)C(=O)OCc1ccccc1 | inactive | –
7 | CCCN1C[C@H](CSC)C[C@@H]2c3cccc4[nH]cc(c34)C[C@H]21 | inactive | –
8 | O=C(CCN1CCN(CCO)CC1)N1c2ccccc2Sc2ccc(C(F)(F)F)cc21 | inactive | –
9 | C[C@@H](O)[C@H]1C(=O)N2C(C(=O)O)=C(SCCN=CN)C[C@H]12 | inactive | –
10 | FC(F)(F)c1ccccc1-n1ccnc1 | inactive | –
11 | O=S(O)(O)=S | – | 8.46% [at 6.97 µM]
12 | C[C@H](CCC(=O)O)[C@H]1CC[C@H]2[C@@H]3C(=O)C[C@@H]4CC(=O)CC[C@]4(C)[C@H]3CC(=O)[C@]12C | inactive | –
13 | CC1(C)S[C@@H]2[C@H](N=CN3CCCCCC3)C(=O)N2[C@H]1C(=O)O | inactive | –
14 | c1ccc2nccnc2c1 | inactive | –
15 | CC(C)CCCC(C)(C)O | inactive | –
16 | CCCC/C=C\CCCCCCCCCC=O | inactive | –
17 | CC(C(=O)O)c1ccc2c(c1)CC(=O)c1ccccc1S2 (stereo not given) | inactive | –
18 | Brc1ccc(-c2ccccc2)cc1 | inactive | –
19 | CN1C(C)(C)CCCC1(C)C | inactive | –
20 | CC1(CO)CN(c2ccccc2)NC1=O (stereo not given) | inactive | –

Row | SMILES | outcome | cytotoxicity
21 | C=CC(OCC)OCC | inactive | –
22 | CCCCN | inactive | –
23 | CCOc1cc(NC(C)=O)ccc1C(=O)OC | inactive | –
24 | CCCCCCN | inactive | –
25 | CCOCCOC(=O)/C=C/c1ccc(OC)cc1 | inactive | –
26 | O=C(OCC1(COC(=O)c2cccnc2)CCCC(COC(=O)c2cccnc2)(COC(=O)c2cccnc2)C1O)c1cccnc1 | inactive | –
27 | CCCCCCCCOS(=O)(=O)O | inactive | –
28 | COC(=O)CCCCCCCC(=O)OC | inactive | –
29 | CCCCCCOc1ccccc1C(N)=O | inactive | –
30 | CC[C@H](C)C(=O)O[C@H]1C[C@H](O)C=C2C=C[C@H](C)[C@H](CC[C@@H](O)C[C@@H](O)CC(=O)O)[C@H]21 | inactive | –
31 | COc1ccc(Br)c(C)c1 | inactive | –
32 | Cc1ccsc1/C=C/C1=NCCCN1C | inactive | –
33 | O=C(/N=N/C(=O)OCc1ccccc1)OCc1ccccc1 | inactive | –
34 | CC(C)OC(=O)CCCCC(=O)OC(C)C | inactive | –
35 | OCCCCC(O)CO (stereo not given) | inactive | –
36 | Cc1[nH]cnc1-c1ccc(Cl)cc1 | inactive | –
37 | CC(=O)Nc1cccc(C)c1 | inactive | –
38 | O=P(O)(O)OP(=O)(O)O | inactive | –
39 | CCC(C=O)CC | inactive | –
40 | Cc1c(I)c(=O)n(-c2ccccc2)n1C | inactive | –
